Assay outcomes deposited in PubChem BioAssay by National Center for Advancing Translational Sciences (NCATS).
Rango complex inh: Rango-importin beta binding inhibition; Q14974; Rango CFP/YFP FRET sensor + importin beta, 45 min; Potency, µM (top dose mostly 92.2 µM), for inactives: at the top dose inhibition of complex formation; hit rate 0.031% among 340,000; calls by dose curve;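 further: 0% = DMSO wells and 100% = buffer wells lacking importin beta; nearly all actives have a fitted effect of over 15% in size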
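FRET biosensor (snurportin 1 IBB flanked by EYFP and cerulean), 50 nM, with compound 5 min, then 0.125 microM importin beta in PBS, 1 mM DTT, 0.02% Tween-20, 0.1% BSA. CFP/YFP ratio read after 45 min at room temperature; pre-read flags interference.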
Rango dissoc inh: prevents RanGTP from dissociating the Rango-importin beta complex | O95149+P62826 | Biochemical FRET Rango-importin beta, RanGTP-induced dissociation | Potency, µM (highest dose often 46.1 µM), for the others: at the top dose activity change, negative = inhibition | hit rate 0.071% among 340,000; calls by dose curve; further: % of control where 0% means no effect; nearly all actives have a fitted effect of over 45% in size
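Compounds preincubate 5 min with complex of recombinant Rango and importin beta in PBS with 1 mM DTT. Ran (0.6 uM) loaded with 2 mM GTP plus 0.2 uM RCC1 starts dissociation; FRET is recorded 45 min later.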
TDP43 rescue: TDP-43 toxicity inhibition in yeast; hit rate 1.8% among 410,000; AID 652104; Potency, µM (series often up to 46.1 µM), inactives show at the highest dose growth rescue (activation), actives largely listed as activators; TDP-43 expressing yeast growth rescue, BacTiter-Glo, 24 h; further: % of control where 0% means no effect; nearly all actives have a fitted effect of over 50% in size
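Yeast cells expressing TDP-43 under galactose induction are exposed to compounds for 24 hr at 30 deg C. BacTiter-Glo luminescence measures growth, so protective compounds score as activators.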
ASM inhibitor: inhibitors of human secretory acid sphingomyelinase; placental ASM, HMU-PC fluorogenic substrate, 60 min; Potency, µM (top dose mostly 57.5 µM), for the others: at the top dose activity change, negative = inhibition, most hits filed as inhibitors; hit rate 0.006% among 340,000; AID 504937
Target sequence (P17405 47-631 limits assumed): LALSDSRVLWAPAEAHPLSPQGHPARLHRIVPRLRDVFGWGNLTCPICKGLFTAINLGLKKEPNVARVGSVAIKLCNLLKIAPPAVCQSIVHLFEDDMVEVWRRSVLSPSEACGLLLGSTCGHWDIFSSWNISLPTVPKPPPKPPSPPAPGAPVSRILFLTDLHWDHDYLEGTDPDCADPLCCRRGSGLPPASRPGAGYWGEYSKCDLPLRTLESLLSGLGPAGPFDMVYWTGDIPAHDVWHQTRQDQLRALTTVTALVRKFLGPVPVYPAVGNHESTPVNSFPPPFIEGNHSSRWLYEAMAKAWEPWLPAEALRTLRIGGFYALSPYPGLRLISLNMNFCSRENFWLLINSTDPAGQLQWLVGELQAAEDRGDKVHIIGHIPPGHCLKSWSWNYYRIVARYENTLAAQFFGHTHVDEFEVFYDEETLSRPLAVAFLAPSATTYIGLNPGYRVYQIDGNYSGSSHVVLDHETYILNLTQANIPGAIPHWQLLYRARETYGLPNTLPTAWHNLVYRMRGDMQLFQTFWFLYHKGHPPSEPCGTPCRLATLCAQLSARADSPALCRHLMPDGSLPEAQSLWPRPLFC
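Steps: dispense placental human ASM, pin compound, wait 10 min at room temperature, add HMU-PC0 substrate at 9 uM final, incubate 60 min at 37 °C, add stop solution raising pH to 10, read fluorescence.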
aSyn yeast inh: inhibitors of alpha-synuclein toxicity in yeast. Yeast expressing alpha-synuclein, growth rescue, BacTiter-Glo, 24 h. Potency, µM (series often up to 46.1 µM), for the others: top-dose growth rescue (activation), actives largely listed as activators. hit rate 0.14% among 370,000; further: % of control where 0% means no effect; nearly all actives have a fitted effect of over 65% in size
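Galactose-induced alpha-syn yeast (OD600=0.02, raffinose-pregrown) + pinned cpd, 24 hr, 30 deg C; growth by BacTiter-Glo luminescence. Growth restoration scores as activation.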
Abeta yeast res: compounds reversing amyloid beta toxicity in yeast | yeast expressing A-beta42, growth rescue, OD600, 48 h; response scale: 0% DMSO, 100% iron-clioquinol control | Potency, µM (highest dose often 46.1 µM), actives largely listed as activators | hit rate 0.063% among 410,000 | AID 1347071; further: nearly all actives have a fitted effect of over 55% in size
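Growth rescue measured by 600 nm absorbance after 48 h yeast culture at 30 C with compound. Values normalized between DMSO and an equimolar ferric chloride plus clioquinol control.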
Active calls of the source: *; i = inactive; ? = inconclusive; nt = no result shown; [ ] = dose if it differs, or a comment. Compounds with a hit are over-represented: about 2% of the library has one in this group of screens. Unless noted, the call rests on the fitted dose curve; in most records, active means well fitted curve in the direction sought with a large enough effect; inconclusive means small, poorly fitted or top-dose-only effect, or another doubt; inactive means no such curve, though single readings can be large; an effect the other way counts as inactive or inconclusive. Potency means the concentration at half of the fitted maximal effect.

SMILES | Rango complex inh | Rango dissoc inh | TDP43 rescue | ASM inhibitor | aSyn yeast inh | Abeta yeast res
Cc1cc(OC(F)F)ccc1NC(=S)NC1CCCC1 | -2.9% | 23.3% | 23.0% | 2.0% | 3.7% | 12.6µM*
NC(=O)c1ccc(-c2ccc(Br)cc2)o1 | 5.8% | 15.4% | 12.6µM* | -8.0% | -0.2% | i
Fc1ccc(-c2cc3nc4c(c(N5CCOCC5)n3n2)CCCC4)cc1 | 2.5% | 1.9% | 15.8µM* | -0.9% | -38.9% | i
O=C(NCc1ccccn1)c1cc(-c2ccccc2)nc2ccccc12 | -1.2% | 0.8% | ? | 1.5% | ? | i
CCC(C)(C)NC(=S)Nc1ccccc1C | -0.8% | -16.4% | 0.0% | 7.0% | -12.5% | 12.6µM*
CC(=O)O[C@H]1C(=O)[C@@]2(C)C([C@H](OC(=O)c3ccccc3)[C@]3(O)C[C@H](OC(=O)[C@H](O)[C@@H](NC(=O)c4ccccc4)c4ccccc4)C(C)=C1C3(C)C)[C@]1(OC(C)=O)CO[C@@H]1C[C@@H]2O (stereo not given in full) | nt | nt | nt | nt | -0.3% | nt
CSc1ccccc1NC(=S)NC1CCCC1 | 2.0% | 6.6% | 27.4% | 2.3% | 1.6% | ?
O=C(Nc1nccs1)c1cc(-c2ccccc2)nc2ccccc12 | -1.7% | -4.3% | 14.1µM* | -16.3% | -20.1% | i
COc1ccc(S(=O)(=O)NC(=O)C2(C)CCN2C(=O)C(C)(C)c2ccccc2)cc1 (stereo not given) | nt | nt | 14.1µM* | nt | 6.6% | i
N#Cc1c(-n2ncnc2-c2ccccc2C(F)(F)F)sc2c1CCCCC2 | nt | nt | 17.1% | nt | nt | i
Cc1ccc(CC2(C)C(=O)Nc3c(Cl)ccc(Cl)c32)cc1 (stereo not given) | nt | nt | 0.0% | nt | 17.8µM* | i
Clc1ccccc1/C=C/c1nc(-c2cccnc2)no1 | 2.0% | -4.5% | 10µM* | -0.7% | -3.6% | i
CSc1ccccc1-c1nc(-c2ccncc2)no1 | 1.5% | -2.8% | 14.1µM* | 1.1% | 14.2% | i
Cc1ccc(Sc2c([N+](=O)[O-])ncn2C)cc1 | -4.9% | 5.2% | 10µM* | 28.8% | 0.1% | i
O=C(Nc1ccccc1)Nc1cccc2cccnc12 | ? | 1.9% | 7.08µM* | -14.9% | -8.7% | i
O=C(NCCO)c1cc2cc(Cl)cc(Cl)c2oc1=O | ? | 18.4µM* | -2.3% | 1.8% | -0.7% | i
Oc1ccccc1CNc1cccc2cccnc12 | -1.3% | -16.8% | 14.1µM* | -2.6% | -25.2% | i
CC(C)S(=O)(=O)c1oc(-c2cccs2)nc1S(=O)(=O)c1ccc(F)cc1 | nt | nt | 8.91µM* | nt | nt | i
CCOC(=O)c1nc(Nc2ccc(C(=O)OCC(C)C)cc2)c2ccccc2n1 | nt | nt | 0.0% | nt | nt | i
COc1cc(NC(=O)c2cc3c(=O)n(Cc4ccco4)ccc3nc2C)cc(OC)c1OC | nt | nt | 8.0% | nt | nt | i
CC(C)c1nn2c(=O)cc(COC(=O)c3ccccc3NC(=O)C3CCCCC3)nc2s1 | nt | nt | 14.2% | nt | nt | i
COc1ccc(C/C(N)=N/OC(=O)CCc2ccccc2)cc1 | 4.7% | -11.4% | ? | -1.8% | -37.1% | i
Cc1ccc2c(=O)cc(C(=O)N(Cc3ccc(C(C)(C)C)cc3)C3CCS(=O)(=O)C3)oc2c1 (stereo not given) | nt | nt | 21.0% | nt | nt | i
COc1ccc(N(CCN2C(=O)c3ccccc3C2=O)C(=O)c2cccc([N+](=O)[O-])c2)cc1 | -1.7% | -2.6% | 11.2µM* | -3.7% | 14.1% | i
Cc1ccc(C(=O)NCCSCc2ccc(Cl)cc2Cl)cc1[N+](=O)[O-] | -0.1% | -0.2% | 9.9% | -11.5% | 12.7% | ?
Cc1ccc(NC(=O)c2sc3nc4c(cc3c2N)CN(Cc2ccccc2)CC4)cc1 | nt | nt | ? | nt | nt | i
Cc1ccc(NC(=O)Cn2c(=O)c(CNc3ccccc3)cc3cc4c(cc32)OCCO4)cc1 | nt | nt | 18.3% | nt | nt | i
CCCSc1nc(NCc2ccco2)c2c3c(sc2n1)COC(C)(C)C3 | -5.0% | -20.9% | 20µM* | -4.7% | 3.1% | i
O=C(c1cc2ccccc2[nH]1)c1cc2cc(O)ccc2[nH]1 | nt | nt | nt | nt | -3.4% | nt
